Records with an inconclusive call do not appear. More than one record can exist for a structure, and the calls need not agree. The source made the active and inactive calls. The calls were made as follows, unless noted: active = hit-call score of the fitted dose curve at least 0.9, where 1 is the maximum; inactive = score below 0.9.
How the values were obtained:
[1] = IUF_NPC2c_oligodendrocyte_migration_120hr: Leibniz Research Institute for Environmental Medicine (IUF) 120-hour Neural Progenitor Cell Migration Assay for Oligodendrocyte Migration (NPC2c) (AID 2284297);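 also: O4-positive oligodendrocyte migration distance divided by radial glia migration distance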
Method in brief: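 Primary hNPC spheres migrating on extracellular matrix, exposed five days to a 7-point dilution series with solvent control. Oligodendrocyte migration was scored by high-content imaging of O4 immunostaining and expressed relative to radial glia distance.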

[2] = IUF_NPC2a_radial_glia_migration_120hr: Leibniz Research Institute for Environmental Medicine (IUF) 120-hour Neural Progenitor Cell Migration Assay for Radial Glia Migration (NPC2a) (AID 2284298)
Method in brief: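 In this multiplexed test, fetal hNPC spheres migrate radially on poly-D-lysine/laminin in N2 medium (37C, 5% CO2, pH 7.2-7.6) under continuous compound exposure over five days. Migration is scored at 120 h from automated Hoechst nuclear imaging.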

[3] = IUF_NPC2a_radial_glia_migration_72hr: Leibniz Research Institute for Environmental Medicine (IUF) 72-hour Neural Progenitor Cell Migration Assay for Radial Glia Migration (NPC2a) (AID 2284299)
Method in brief: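 Human fetal neural progenitor spheres (0.3 mm) plated on poly-D-lysine/laminin in N2 differentiation medium and exposed from day 0 at 7 concentrations; radial glia migration distance from sphere edge measured at 72 h on brightfield images, mean of four directions, vs DMSO.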

[4] = IUF_NPC2b_neuronal_migration_120hr: Leibniz Research Institute for Environmental Medicine (IUF) 120-hour Neural Progenitor Cell Migration Assay for Neuron Migration (NPC2b) (AID 2284300)
Method in brief: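 Neurons identified by TUBB3 immunostaining and Hoechst nuclei; migration distance measured automatically on fixed wells at 120 h, normalized to glia migration. Exposure spanned five days of differentiation in N2 medium, seven test concentrations.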

[5] = IUF_NPC3_neuronal_differentiation_120hr: Leibniz Research Institute for Environmental Medicine (IUF) 120-hour Neuronal Differentiation Assay (NPC3) (AID 2284301)
Method in brief: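 Single 0.3 mm neurospheres from human fetal cortex were plated in differentiation medium containing test compound. Medium was half-replaced on day 3. After 120 h cells were fixed, immunostained and imaged, and neuronal fraction was scored against DMSO control.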

[6] = IUF_NPC4_neurite_length_120hr: Leibniz Research Institute for Environmental Medicine (IUF) 120-hour Neuronal Morphology Assay for Neurite Length (NPC4) (AID 2284302)
Method in brief: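 Read-out is mean neurite length in µm of TUBB3-positive neurons, skeletonized from high-content fluorescence images after 120 h. Single 0.3 mm primary human neural progenitor spheres differentiated on poly-D-lysine/laminin under continuous compound exposure; DMSO was baseline.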

CD69, CD69 (gene 969) = experiment: BSK_LPS_CD69: BioMAP Diversity Plus: LPS Assay for CD69 Biomarker Activity (AID 2284303); conditions: primary human HUVEC with PBMC
Method in brief: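 Human umbilical vein endothelial cells co-cultured with PBMC under LPS stimulation, chemical exposure 24 h; cell-surface CD69 measured by ELISA and fitted in the positive direction versus DMSO.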

[7] = IUF_NPC5_oligodendrocyte_differentiation_120hr: Leibniz Research Institute for Environmental Medicine (IUF) 120-hour Oligodendrocyte Differentiation Assay (NPC5) (AID 2284304; active = hit-call score of the fitted dose curve at least 0.9, where 1 is the maximum;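 also: primary human fetal neural progenitor spheres plated to migrate and differentiate; share of O4-positive cells among Hoechst nuclei found by CNN image analysis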)
Method in brief: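 Human primary NPC neurospheres migrating and differentiating on laminin for 120 h under continuous compound exposure (serial dilution, solvent control). Endpoint: percent O4+ oligodendrocytes among Hoechst nuclei, detected by CNN image analysis, with DMSO as negative control.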

[8] = IUF_NPC4_neurite_area_120hr: Leibniz Research Institute for Environmental Medicine (IUF) 120-hour Neuronal Morphology Assay for Neurite Area (NPC4) (AID 2284305; active = hit-call score of the fitted dose curve at least 0.9, where 1 is the maximum)
Method in brief: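 Neurite area is read out as the mean pixel area, excluding nuclei, of skeletonized TUBB3-positive neurons imaged after 120 h. Primary human neural progenitor spheres differentiated on poly-D-lysine/laminin with compound present from day 0. Activity was referenced to DMSO controls.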

[9] = IUF_NPC2-5_cytotoxicity_120hr: Cytotoxicity Assessment at 120 hours in the Leibniz Research Institute for Environmental Medicine (IUF) Neural Progenitor Cell Migration and Differentiation Assay (NPC2-5) (AID 2284307; active = hit-call score of the fitted dose curve at least 0.9, where 1 is the maximum;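 also: LDH released into supernatant as membrane damage marker via resorufin fluorescence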)
Method in brief: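 Fluorescence (RFU) from LDH-driven resazurin reduction in medium supernatants measured loss of membrane integrity after 120 h of compound exposure of differentiating primary human neural progenitor spheres on an extracellular matrix.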

[10] = IUF_NPC2-5_cell_number_120hr: Cell Number Assessment at 120 hours in the Leibniz Research Institute for Environmental Medicine (IUF) Neural Progenitor Cell Migration and Differentiation Assay (NPC2-5) (AID 2284308);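 also: count of Hoechst-stained nuclei in migration zone around plated human neural progenitor spheres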
Method in brief: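 Cell number is taken as all Hoechst-positive nuclei detected in the area into which cells migrate out of the sphere, scored at 120 h and referenced to DMSO solvent control, which was kept at no more than 0.1%.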

[11] = IUF_NPC2-5_viability_120hr: Viability Assessment at 120 hours in the Leibniz Research Institute for Environmental Medicine (IUF) Neural Progenitor Cell Migration and Differentiation Assay (NPC2-5) (AID 2284312)
Method in brief: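 Alamar blue resorufin fluorescence read after 5 days of differentiation, with compound present from day 0 and replenished at day 3. Primary hNPC spheres on laminin-coated plates, 37C; seven concentrations plus solvent control, fitted against DMSO.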

[12] = CCTE_Mundy_HCI_iCellGluta_NOG_NeuriteLength: CCTE's Neurite Outgrowth Assay in iCellGluta cells for Neurite Length, Mundy Lab (AID 2284318; active = hit-call score of the fitted dose curve at least 0.9, where 1 is the maximum)
Method in brief: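 Automated high-content imaging of betaIII-tubulin (Alexa Fluor-488) and Hoechst-stained cells gave neurite length, normalized to the DMSO baseline.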

[13] = IUF_NPC1_cytotoxicity_72hr: Cytotoxicity Assessment at 72 hours in the Leibniz Research Institute for Environmental Medicine (IUF) Neural Progenitor Cell Proliferation Assay (NPC1) (AID 2284332; active = hit-call score of the fitted dose curve at least 0.9, where 1 is the maximum;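 also: rising LDH signal means more cytotoxicity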)
Method in brief: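 Human fetal neural progenitor spheres (0.3 mm) in EGF/FGF proliferation medium, 37C, exposed 72 h without renewal. LDH release in supernatant read by resorufin fluorescence; gain of signal scored relative to dynamic range.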

[14] = CCTE_Mundy_HCI_iCellGluta_NOG_NeuronCount: CCTE's Neurite Outgrowth Assay in iCellGluta cells for Neuron Count, Mundy Lab (AID 2284340; active = hit-call score of the fitted dose curve at least 0.9, where 1 is the maximum;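 also: cells fixed about 48 h after compound addition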)
Method in brief: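 Neuron count read by automated high-content imaging of Hoechst 33342 and betaIII-tubulin/Alexa Fluor-488 labelling in human iPSC glutamatergic neurons. Activity fitted relative to DMSO.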

[15] = CCTE_Mundy_HCI_iCellGluta_NOG_NeuriteCount: CCTE's Neurite Outgrowth Assay in iCellGluta cells for Neurite Count, Mundy Lab (AID 2284342; active = hit-call score of the fitted dose curve at least 0.9, where 1 is the maximum;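 also: chemical exposure about 48 hours starting 2 hours after plating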)

Measured: AC50

[Cd+2].[Cl-].[Cl-]
active: [1] 15.1 µM | [2] 8.38 µM | [3] 8.95 µM | [4] 17.7 µM | [5] 3.42 nM | [6] 7.58 µM | CD69, CD69 (gene 969) 7.19 µM | [7] 17.5 µM | [8] 15.6 µM | [9] 11.2 µM | [10] 4.7 µM | [11] 6.4 µM | [12] 10.8 µM | [14] 15 µM | [15] 11.4 µM
inactive: CD69, CD69 (gene 969) | [13]
